Assay results from PubChem BioAssay (NCATS).
Inconclusive results are not listed. Entries that show only a call come without a potency. Calls of active or inactive are those of the source. The call rests on the fitted dose curve; in most records, active means well fitted inhibition curve with a large enough effect; inconclusive means small, poorly fitted or top-dose-only effect; inactive means no such curve, though single readings can be large or run the other way. Numbered stars: 1 amine (or outer) side, 2 acyl side, 3 side chain; on linkers, the order of the positions; unused ones are H or OH. Bridge positions count the residues as written; N and C are the ends. Square brackets hold non-standard residues; d marks the D form. Peptide text beside a SMILES is read from it. I, II: the chains in the order shown. Actinocin(9to1) = Cc1c2oc3c(C)ccc(C(=O)[*:1])c3nc-2c(C(=O)[*:2])c(N)c1=O; NMeV = CN[C@H](C(=O)O)C(C)C; Sar = CNCC(=O)O

System: Zika virus NS2B-NS3 protease (unlinked)
Assay: Optimization of GU AMC qHTS for Zika virus inhibitors: Unlinked NS2B-NS3 protease assay (AID 1347151); further: nearly all actives have a fitted effect of over 80% in size
Conditions: recombinant ZIKV NS2B-NS3 protease, fluorogenic AMC substrate; series mostly up to 52.5 µM
From the text: Avindra Nath, Ph.D., National Institute of Neurological Disorders and Stroke (NINDS), Bethesda, MD
Radhakrishnan Padmanabhan, Ph.D., Georgetown University (GU), Washington D.C.
Zika Virus causes congenital defects, including microcephaly and is associated with Guillain-Barre syndrome, eningoencephalitis and myelitis in infected adult. […] Using a target-based approach, we hope to establish a screening paradigm to uncover novel, cell-active NS2B-NS3 protease (Zika Virus) specific inhibitors from NCATS' collection of small molecules using qHTS.
Early Translation Branch (ETB)
National Center for Advancing Translational Sciences (NCATS), Rockville, MD
National Institute of Health (NIH), Bethesda, Maryland
Padmanabhan lab provided the NS2B hydrophilic domain and NS3 protease domain in a noncovalent complex used for the unlinked assay. Control compound aprotinin is obtained from Thermo Scientific (#78432; Waltham, Massachusetts). NS2B-NS3 AMC substrate (Bz-Nle-Lys-Arg-Arg-AMC; Nle-KRR-AMC) purchased from Bachem (#I-1995; Torrance, CA). Ac-VKTGKR-AMC purchased from Genscript or Bachem, Ac-FAAGKR-AMC purchased from Genscript, Ac-GLVKRR-AMC purchased from Genscript, Ac-LKKR-AMC purchased from Genscript.
GU AMC unlinked NS2B-NS3 protease qHTS protocol:
Briefly, 3 microL of Zika virus unlinked NS2B-NS3 protease (25 nM for linked final concentration), in assay buffer (10 mM Tris-HCl pH 8.0 with 0.01% Tween 20) was dispensed into a 1,536-well solid-bottom black plate (Greiner Bio One, Monroe, NC). Twenty-three nL of compounds (final concentration range 7.28 nM to 114 microM) or control Aprotinin (final concentration range 3.47 nM to 114 microM) were transferred via Wako Pin-tool (Wako Automation, Richmond, VA). […] Plates were then read immediately on a ViewLux High-throughput CCD imager (PerkinElmer, Waltham, MA) equipped with standard UV fluorescence optics (340(30) nm excitation, 450(20) nm emission) then incubated (room temperature, protected from light) for 15 minutes (~20% conversion). The change in fluorescence intensity over the 15-minute reaction period was normalized against no-inhibitor and no-enzyme controls and the resulting percent inhibition data were fitted to a 4-parameter Hill equation. Aprotinin was used as the intraplate control.
Potency means the concentration at half of the fitted maximal effect.

| SMILES | Potency |
| --- | --- |
| CCC(NC(C)C)C(O)c1ccc(O)c(O)c1 (centres undefined) | inactive |
| Nc1cc(Cl)c(NC2=NCCN2)c(Cl)c1 | inactive |
| CCCC1O[C@@H]2C[C@H]3[C@@H]4CCC5=CC(=O)C=C[C@]5(C)[C@H]4[C@@H](O)C[C@]3(C)[C@]2(C(=O)CO)O1 (some centres undefined) | inactive |
| CNCCC(Oc1ccccc1C)c1ccccc1 (centres undefined) | inactive |
| COc1c(C)c2c(c(O)c1C/C=C(\C)CCC(=O)O)C(=O)OC2 | 24.1 µM (active) |
| CC(=O)O[C@H]1C[C@@H]2CC[C@@H]3[C@H](CC[C@@]4(C)[C@H]3C[C@H]([N+]3(C)CCCCC3)[C@@H]4OC(C)=O)[C@@]2(C)C[C@@H]1[N+]1(C)CCCCC1 | inactive |
| C[C@]12CC[C@@H]3c4ccc(O)cc4CC[C@H]3[C@@H]1CC[C@@H]2O | inactive |
| N[C@@H](Cc1cnc[nH]1)C(=O)O | inactive |
| CC(C)COC(=O)OCN1C(=O)CN(CCN2CC(=O)N(COC(=O)OCC(C)C)C(=O)C2)CC1=O | inactive |
| C1CCc2nnnn2CC1 | inactive |
| COc1cc2c(cc1O)CC[C@@H]1[C@@H]2CC[C@]2(C)[C@@H](O)CC[C@@H]12 | inactive |
| CC(C)C[C@H]1C(=O)N2CCC[C@H]2[C@]2(O)O[C@](NC(=O)[C@@H]3C=C4c5cccc6[nH]c(Br)c(c56)C[C@H]4N(C)C3)(C(C)C)C(=O)N12 | 11.9 µM (active) |
| CC(C)(C)CC(C)(C)c1ccc(OCCOCC[N+](C)(C)Cc2ccccc2)cc1 | inactive |
| N[C@H](CO)C(=O)O | inactive |
| C[N+]1(CCCCC[N+]2(C)CCCC2)CCCC1 | inactive |
| CC[C@H](C)C(=O)O[C@H]1CCC=C2C=C[C@H](C)[C@H](CC[C@@H]3C[C@@H](O)CC(=O)O3)[C@H]21 | inactive |
| COc1cc(NS(C)(=O)=O)ccc1Nc1c2ccccc2nc2ccccc12 | 29.9 µM (active) |
| CC1(C)CCC(NC(=O)[C@@H](N)CCC(=O)O)CC1 | inactive |
| COC(=O)[C@H]1[C@H]2C[C@H]3c4[nH]c5ccccc5c4CCN3C[C@H]2CC[C@@H]1O | inactive |
| O=C(O)c1cc2cc(Cc3cccnc3)ccc2o1 | inactive |
| CN1C2CCC1CC(OC(=O)c1c[nH]c3ccccc13)C2 (centres undefined) | inactive |
| CC(CCc1ccccc1)NCC(O)c1ccc(O)c(C(N)=O)c1 (centres undefined) | 26.7 µM (active) |
| Cc1c2oc3c(C)ccc(C(=O)N[C@@H]4C(=O)N[C@H](C(C)C)C(=O)N5CCC[C@H]5C(=O)N(C)CC(=O)N(C)[C@@H](C(C)C)C(=O)O[C@@H]4C)c3nc-2c(C(=O)N[C@@H]2C(=O)N[C@H](C(C)C)C(=O)N3CCC[C@H]3C(=O)N(C)CC(=O)N(C)[C@@H](C(C)C)C(=O)O[C@@H]2C)c(N)c1=O (I: T[dV]P[Sar][NMeV] / II: T[dV]P[Sar][NMeV]; ester I:1-I:C, II:1-II:C; linker I:N-II:N via Actinocin(9to1)) | 27.1 µM (active) |
| O=C1CCC(c2ccc(-n3ccnc3)cc2)=NN1 | inactive |
| Nc1ccn([C@@H]2O[C@H](CO)[C@@H](O)C2(F)F)c(=O)n1 | inactive |
| C[C@@H]1C(=O)NC2=Nc3cccc(Cl)c3CN21 | inactive |
| CCCn1c(=O)[nH]c(=O)c2[nH]cnc21 | inactive |
| Oc1ccc(O)cc1 | inactive |
| CNCCC=C1c2ccccc2CCc2ccccc21 | inactive |
